The panel holds about 83,000 compounds, 20% with a hit somewhere; the sample as a whole holds those more often.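 Treatment: one concentration, 48 hours, 96-well format. Scoring: percent growth, with anything below 10 considered active.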 Unmarked numbers belong to inactive results. Active and inactive are the calls of the source.

The first assay concerns SNB-75 CNS. Kind of assay: NCI-60 one-dose screen, 48 h (100 = growth as untreated, 0 = no growth, -100 = all killed). As to conditions: 10 µM unless noted.
As for `C/C(CC1(O)C(=O)Nc2ccccc21)=N\O` (configuration not stated), the growth was 92.4%.

As for `Cc1ccc2c(n1)C(=O)C(Cl)=C(Nc1ccccc1C(=O)OC(C)(C)C)C2=O`, the growth is 98.6%.

With `COc1ccc(/C=N\NC(=O)c2cnn(CC(O)c3ccccc3)c2N)cc1OCc1ccc(Cl)cc1` (configuration not stated), the growth was 60.8%.

As to `NC(N)=NS(=O)(=O)c1ccc(N=Nc2c(N)nn(-c3ccc([N+](=O)[O-])cc3[N+](=O)[O-])c2N)cc1`, the growth was 94.7%.

Regarding `COc1ccccc1Cn1cc(C#N)c(N)c1C(=O)c1ccc(Br)cc1`, the growth was 81.1%.

For `CC(=C(c1ccc(OCCN2CCCC2)cc1)c1ccc(OCCN2CCCC2)cc1)c1ccc(Cl)cc1`, the growth was 45.8%.

On to `CCN(CC)CCOc1ccc(C(=C(C)Cc2ccc(OC)cc2)c2ccc(OCCN(CC)CC)cc2)cc1`, for which the growth is 76.5%.

For `Fc1ccc(-c2cn3c(-c4c[nH]c5ccc(Br)cc45)csc3n2)cc1`, the growth is -7.44% (active).

On to `CC1=C(C)C(=O)C(Nc2cccc(C(=O)OC(C)(C)C)c2)=CC1=O`, for which the growth is 71%.

In the case of `CSc1ccc(/C(=N/N=C(N)N)c2ccc(Cl)cc2)cc1`, the growth was 1.16% (active).

Take `O=C(/C=C/Nc1ccc(S(=O)(=O)Nc2ncccn2)cc1)c1ccc(N=Cc2c(O)[nH]c3ccccc23)cc1`: the growth is 102%.

With `N#Cc1c(-c2cccs2)cc(-c2cnccn2)nc1SCC(=O)N/N=C/c1cccs1`, the growth was 42.8%.

For `O=S(=O)(NCCCNc1nccc(-c2[nH]c(-c3ccccc3)nc2-c2ccc(F)c(O)c2)n1)c1ccccc1`, the growth is 79.5%.

With `CC1(C)CC[C@]2(C(=O)NCCCCCCN(CCCN)CCCN)CC[C@]3(C)C(=CC[C@@H]4[C@@]5(C)CC[C@H](O)C(C)(C)[C@@H]5CC[C@]43C)[C@@H]2C1`, the growth is 95.5%.

Take `CCOC(=O)c1c(NCC(=O)Nc2cccc([N+](=O)[O-])c2)sc(C(C)=O)c1C`: the growth was -0.605% (active).

In the case of `O=c1oc2ccc(-c3ccc(F)cc3F)cc2c(=O)n1-c1ccc(Br)cc1F`, the growth was 73.9%.

Turning to `Cc1ccc2c(n1)C(=O)C(Cl)=C(Nc1cccc(C(=O)OC(C)(C)C)c1)C2=O`, the growth is 95.7%.

As for `C/C(=C(\c1ccc(O)cc1)c1ccc(OCCN2CCCCCC2)cc1)c1ccc(Cl)cc1`, the growth was -77.9% (active).

As to `CC1=C(C)C(=O)C(Nc2cccc(C(F)(F)F)c2)=C(Br)C1=O`, the growth was 62.2%.

Consider `CC(C)C(/C=C/c1[nH]ncc1-c1cc(Cl)ccc1O)N1CCOCC1` (configuration not stated), for which the growth is 65.3%.

Regarding `Fc1cccc(Cl)c1/C=N/Nc1nc(N/N=C/c2c(F)cccc2Cl)nc(N2CCCCC2)n1`, the growth was 37.5%.

For `COc1ccc(C2C(C#N)=C(/N=C/c3ccc(Cl)cc3)Oc3c2sc2c(C)cccc32)cc1` (configuration not stated), the growth was 29.2%.

`O=C(CCCCCCNC(=O)C(O)(O)C(F)(F)F)Nc1ccc(Cl)cc1`: the growth is 42.5%.

`O=C1C(SCc2ccccc2)=C(Cl)CN1c1ccc(Cl)cc1`: the growth is 103%.

`Cc1ccc(-c2nc(SCC(=O)c3ccccc3)nc(Nc3ccc(S(N)(=O)=O)cc3)c2C#N)cc1`: the growth is 80%.

Regarding `O=C1C(N2CCN(c3ccccc3)CC2)=C(Cl)C(=O)c2ncccc21`, the growth is 83.7%.

In the case of `C#Cc1nc(C(=O)NCCCCCCC(=O)NO)cs1`, the growth is -65.2% (active).

For `C[C@H](Nc1ncnc2ccc(-c3cnc(Cl)c(NS(C)(=O)=O)c3)cc12)c1ccccc1`, the growth was -3.07% (active).

For the compound `Cc1ccc(/C=N/Nc2nc(Nc3ccccc3)nc(Nc3ccc(S(N)(=O)=O)cc3)n2)cc1`, the growth was 67.7%.

For `Cc1ccc(S(=O)(=O)NCCCNc2nc(Nc3ccc(N4CCN(C)CC4)cc3)nc3ccsc23)cc1`, the growth was 88.5%.

Turning to `CC(C)=CCC[C@](C)(O)[C@H]1CC[C@]2(C)[C@@H]1CC[C@@H]1[C@@]3(C)CC[C@H](N)C(C)(C)[C@@H]3CC[C@]12C`, the growth was 87.2%.

Consider `NNc1nnc2nc(Nc3ccccc3)nc(Nc3ccc(S(N)(=O)=O)cc3)n12`, for which the growth is 90.6%.

The test system of another assay is SNB-19 CNS. The description is as above. As to conditions: 10 µM unless noted.
For the compound `COCCOc1ccc2ncc(C#Cc3cncc(C(=O)Nc4ccc(CN5CCN(C)CC5)c(C(F)(F)F)c4)c3)n2n1`, the growth is 18.1%.

As to `CCOC(=O)c1c(N)c(C#N)cn1Cc1ccc(Cl)cc1Cl`, the growth was 68.7%.

For the compound `Cc1ccc(Nc2nc(SC(C)C)nc(-c3ccccc3)c2C#N)cc1`, the growth was 97.1%.

`O=C(CSc1nc2ccccc2c(=O)n1-c1ccc(Cl)c(Cl)c1)Nc1ccc(S(=O)(=O)Nc2ccc(Cl)nn2)cc1`: the growth was 96.3%.

As for `N#Cc1cnc2ccc(-c3cnc4n[nH]nc4c3)cc2c1N1CCc2cc(F)c(Cl)cc21`, the growth was 16.4%.

For the compound `CNC(=O)Nc1ccc(Nc2cc(-c3ccc(-n4cccn4)cc3)[nH]n2)c(C)c1`, the growth is 97.6%.

For the compound `CN1CCN(Cc2ccc(NC(=O)c3cncc(C#Cc4cnc5ccc(N)nn45)c3)cc2C(F)(F)F)CC1`, the growth is 35%.

Regarding `Cc1cc(=O)oc2cc(OCCCOc3ccc(/C=C/C(=O)Nc4ccc(Br)cc4)cc3)ccc12`, the growth is 86.9%.

In the case of `C/C(CC1(O)C(=O)Nc2ccccc21)=N\O` (configuration not stated), the growth is 103%.

As for `Cc1ccc2c(n1)C(=O)C(Cl)=C(Nc1ccccc1C(=O)OC(C)(C)C)C2=O`, the growth is 80.4%.

Consider `COc1ccc(/C=N\NC(=O)c2cnn(CC(O)c3ccccc3)c2N)cc1OCc1ccc(Cl)cc1` (configuration not stated), for which the growth is 68.2%.

Consider `NC(N)=NS(=O)(=O)c1ccc(N=Nc2c(N)nn(-c3ccc([N+](=O)[O-])cc3[N+](=O)[O-])c2N)cc1`, for which the growth is 99.8%.

In the case of `COc1ccccc1Cn1cc(C#N)c(N)c1C(=O)c1ccc(Br)cc1`, the growth is 84.9%.

Turning to `CC(=C(c1ccc(OCCN2CCCC2)cc1)c1ccc(OCCN2CCCC2)cc1)c1ccc(Cl)cc1`, the growth was -48.8% (active).

Consider `CCN(CC)CCOc1ccc(C(=C(C)Cc2ccc(OC)cc2)c2ccc(OCCN(CC)CC)cc2)cc1`, for which the growth is 74.4%.

As for `Fc1ccc(-c2cn3c(-c4c[nH]c5ccc(Br)cc45)csc3n2)cc1`, the growth was 52.6%.

On to `CC1=C(C)C(=O)C(Nc2cccc(C(=O)OC(C)(C)C)c2)=CC1=O`, for which the growth was 78.2%.

On to `CSc1ccc(/C(=N/N=C(N)N)c2ccc(Cl)cc2)cc1`, for which the growth is 19.6%.

Take `O=C(/C=C/Nc1ccc(S(=O)(=O)Nc2ncccn2)cc1)c1ccc(N=Cc2c(O)[nH]c3ccccc23)cc1`: the growth was 112%.

Regarding `N#Cc1c(-c2cccs2)cc(-c2cnccn2)nc1SCC(=O)N/N=C/c1cccs1`, the growth was 47.7%.

For the compound `O=S(=O)(NCCCNc1nccc(-c2[nH]c(-c3ccccc3)nc2-c2ccc(F)c(O)c2)n1)c1ccccc1`, the growth was 110%.

Take `CC1(C)CC[C@]2(C(=O)NCCCCCCN(CCCN)CCCN)CC[C@]3(C)C(=CC[C@@H]4[C@@]5(C)CC[C@H](O)C(C)(C)[C@@H]5CC[C@]43C)[C@@H]2C1`: the growth is 96.5%.

As for `CCOC(=O)c1c(NCC(=O)Nc2cccc([N+](=O)[O-])c2)sc(C(C)=O)c1C`, the growth was 9.51% (active).

As to `O=c1oc2ccc(-c3ccc(F)cc3F)cc2c(=O)n1-c1ccc(Br)cc1F`, the growth is 71.7%.

Turning to `Cc1ccc2c(n1)C(=O)C(Cl)=C(Nc1cccc(C(=O)OC(C)(C)C)c1)C2=O`, the growth was 97.6%.

For the compound `C/C(=C(\c1ccc(O)cc1)c1ccc(OCCN2CCCCCC2)cc1)c1ccc(Cl)cc1`, the growth was -20.6% (active).

For the compound `CC1=C(C)C(=O)C(Nc2cccc(C(F)(F)F)c2)=C(Br)C1=O`, the growth was 91.1%.

On to `CC(C)C(/C=C/c1[nH]ncc1-c1cc(Cl)ccc1O)N1CCOCC1` (configuration not stated), for which the growth was 99.5%.

For `Fc1cccc(Cl)c1/C=N/Nc1nc(N/N=C/c2c(F)cccc2Cl)nc(N2CCCCC2)n1`, the growth is 25.8%.

For `COc1ccc(C2C(C#N)=C(/N=C/c3ccc(Cl)cc3)Oc3c2sc2c(C)cccc32)cc1` (configuration not stated), the growth is 27.9%.

With `O=C(CCCCCCNC(=O)C(O)(O)C(F)(F)F)Nc1ccc(Cl)cc1`, the growth was 31.7%.

As to `O=C1C(SCc2ccccc2)=C(Cl)CN1c1ccc(Cl)cc1`, the growth is 96.9%.

Turning to `Cc1ccc(-c2nc(SCC(=O)c3ccccc3)nc(Nc3ccc(S(N)(=O)=O)cc3)c2C#N)cc1`, the growth is 77.3%.

As for `O=C1C(N2CCN(c3ccccc3)CC2)=C(Cl)C(=O)c2ncccc21`, the growth is 81.5%.

Consider `C#Cc1nc(C(=O)NCCCCCCC(=O)NO)cs1`, for which the growth is 30.6%.

For `C[C@H](Nc1ncnc2ccc(-c3cnc(Cl)c(NS(C)(=O)=O)c3)cc12)c1ccccc1`, the growth is -44.3% (active).

Regarding `Cc1ccc(/C=N/Nc2nc(Nc3ccccc3)nc(Nc3ccc(S(N)(=O)=O)cc3)n2)cc1`, the growth is 77.6%.

`Cc1ccc(S(=O)(=O)NCCCNc2nc(Nc3ccc(N4CCN(C)CC4)cc3)nc3ccsc23)cc1`: the growth is 58.7%.

In the case of `CC(C)=CCC[C@](C)(O)[C@H]1CC[C@]2(C)[C@@H]1CC[C@@H]1[C@@]3(C)CC[C@H](N)C(C)(C)[C@@H]3CC[C@]12C`, the growth was 81.2%.

On to `NNc1nnc2nc(Nc3ccccc3)nc(Nc3ccc(S(N)(=O)=O)cc3)n12`, for which the growth was 102%.

These data come from PubChem BioAssay (NCI).
